Bioassay records as filed in PubChem.
Shown are actives, neighbours in structure and some others; about 5.7% of the full set was active somewhere.
DAX1 inh-1: blocks DAX1 repression of SF-1 activated StAR promoter | HEK293T StAR-luciferase reporter, SF-1/DAX-1 repression relief | inhibition, % at 6.8 µM | actives 1.1% (n = 370,000) | AID 652010;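 active = inhibition above the mean over all tested compounds plus 3 SD, cut at about 3.6% in these data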;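 note: 0% = DAX-1 cells with DMSO and 100% = cells lacking DAX-1 with DMSO; higher inhibition means more luminescence from relief of DAX-1 repression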
AHR act: human AHR activation; activation, % at 5 µM; AHR-responsive luciferase reporter cells, luminescence; actives 2.5% (n = 320,000); AID 2796; P35869; in the data active = activation above about 47%;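 note: 0% = vehicle wells and 100% = reference agonist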
hcDAF-12 act: activates DAF-12 receptor from parasite H. contortus; HEK293 hcDAF-12 lit1-tk-luc reporter, luminescence; 0% DMSO, 100% Δ7-dafachronic acid; activation, % at 6.8 µM; actives 1.4% (n = 370,000); AID 652067;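 active = activation above the mean of all tested compounds plus 3 SD, cut at about 5.5% in these data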;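 note: 100% = response to 3 µM Δ7-dafachronic acid high control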
hgDAF-12 ag: activates the H. glycines DAF-12 receptor ligand-binding domain | HEK293 GAL4-hgDAF12 UAS-luciferase reporter, agonist luminescence; normalized to butyrate control | actives 1.8% (n = 370,000) | AID 687014 | activation, % at 6.8 µM;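 active = activation above a cutoff set at the mean of all screened compounds plus 3 SD, cut at about 10% in these data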;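 note: 0% = DMSO wells and 100% = sodium butyrate wells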
DAX1 inh-2: NR0B1 (DAX1) inhibition | AID 504766 | inhibition, % at 6.75 µM | P51843 | actives 0.99% (n = 340,000) | HEK293 Gal4-DAX1 luciferase reporter, luminescence;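 active = inhibition above the mean over all tested compounds plus 3 SD, cut at about 4.2% in these data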;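 note: 0% = DAX1-transfected cells with DMSO and 100% = empty-vector control cells with DMSO; inhibition shows as a rise in luminescence from relieved DAX1 repression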
Target sequence (P51843 207-470 limits assumed): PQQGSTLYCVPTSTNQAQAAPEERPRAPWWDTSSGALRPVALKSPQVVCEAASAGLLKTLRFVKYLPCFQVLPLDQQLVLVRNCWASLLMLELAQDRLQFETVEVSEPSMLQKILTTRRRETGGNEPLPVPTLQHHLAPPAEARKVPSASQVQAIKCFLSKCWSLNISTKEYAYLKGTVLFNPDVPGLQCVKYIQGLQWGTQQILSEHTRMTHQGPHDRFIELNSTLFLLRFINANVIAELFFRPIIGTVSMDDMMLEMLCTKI
ssDAF-12 act: S. stercoralis DAF-12 activation, primary screen. actives 1% (n = 370,000). activation, % at 6.8 µM. HEK293 ssDAF-12/GRIP1 lit1-tk-luc reporter, luminescence; % of 3 µM dafachronic acid response;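 active = activation above the mean over all tested compounds plus 3 SD, cut at about 0.9% in these data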;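 note: 0% = DMSO-only wells and 100% = 3 µM delta7-dafachronic acid wells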
* marks the source's active call; other numbers are inactive results.

Screening O=C(N/N=C/c1ccc[nH]1)c1ccc2c(c1)OCO2 returned DAX1 inh-1 0.2, AHR act 16.9, hcDAF-12 act 0.7, hgDAF-12 ag 10.8*, DAX1 inh-2 -0.1 and ssDAF-12 act -1.4.
CC(NC(=O)C12CC3CC(CC(O)(C3)C1)C2)c1ccc(Cl)cc1Cl (stereo not drawn) was read as DAX1 inh-1 0.3, AHR act 0.5, hcDAF-12 act 0.5, hgDAF-12 ag -0.9, DAX1 inh-2 -0.7 and ssDAF-12 act -0.6.
`Cn1c(SCc2ccccc2Cl)nc2c1c(=O)[nH]c(=O)n2C` gave DAX1 inh-1 0.1, AHR act 3.0, hcDAF-12 act -1.3, hgDAF-12 ag 2.4, DAX1 inh-2 -1.6 and ssDAF-12 act 1.5*.
For Cc1ccc(NC(=O)CN(C)C(=O)c2cc3c(s2)CCCCC3)cc1 the results were DAX1 inh-1 1.4, AHR act 1.8, hcDAF-12 act -1.0, hgDAF-12 ag 0.0, DAX1 inh-2 0.1 and ssDAF-12 act -0.8.
`Cc1ccc(O)c(-c2cc3ccccc3[nH]2)c1` gave DAX1 inh-1 0.6, AHR act 49.4*, hcDAF-12 act 0.7, hgDAF-12 ag 5.7, DAX1 inh-2 2.9 and ssDAF-12 act -1.4.
Screening CN(C)c1ccc(/C=C/c2ccc3ccccc3n2)cc1 returned AHR act 7.9 and DAX1 inh-2 -5.1.
For S=C(Nc1cccnc1)N1CCc2ccccc21 the results were DAX1 inh-1 0.1, AHR act 29.8, hcDAF-12 act 6.4*, hgDAF-12 ag 1.6, DAX1 inh-2 0.4 and ssDAF-12 act -0.3.
For CN(/N=C/c1ccncc1)C1=NCCN1 the results were DAX1 inh-1 -0.1, AHR act 4.7, hcDAF-12 act -0.7, hgDAF-12 ag 0.4, DAX1 inh-2 -0.1 and ssDAF-12 act -0.6.
For Cc1nn2c(-c3ccncc3)nnc2c2ccccc12 the results were DAX1 inh-1 0.2, AHR act -9.8, hcDAF-12 act -2.8, hgDAF-12 ag 0.9, DAX1 inh-2 -0.1 and ssDAF-12 act -1.3.
Screening CCCCN(C=O)c1c(CC)nc2c(OCCOc3ccc(F)cc3)cccn12 returned DAX1 inh-1 -0.5, hcDAF-12 act -1.7, hgDAF-12 ag 0.8 and ssDAF-12 act -1.3.
For COc1ccc(CC(=O)N/N=C/c2c(C)n(C)c3ccccc23)cc1OC the results were DAX1 inh-1 -1.9, AHR act 47.9*, hcDAF-12 act 0.9, hgDAF-12 ag -1.1 and ssDAF-12 act -0.5.
Cn1nc(-c2ccccc2)cc1NC(=O)Nc1ccc(F)cc1 was read as DAX1 inh-1 0.3, AHR act 5.9, hcDAF-12 act 1.1, hgDAF-12 ag 0.2, DAX1 inh-2 0.9 and ssDAF-12 act -1.1.
For Cc1cc(C)nc(N/N=C/c2cn[nH]c2-c2ccccc2)n1 the results were DAX1 inh-1 -0.2, AHR act 67.4*, hcDAF-12 act -0.6, hgDAF-12 ag -0.5, DAX1 inh-2 0.0 and ssDAF-12 act -1.0.
For Cc1[nH]c2ccccc2c1CC(=O)Nc1ccc(N(C)c2cccnc2)c(-c2cccc(Cl)c2)c1 the results were DAX1 inh-1 0.8, hcDAF-12 act 4.1, hgDAF-12 ag 0.1 and ssDAF-12 act -1.3.
C=C(C1=CCN(S(=O)(=O)C(C)(C)C)[C@H]1CCO)c1ccccc1 was read as DAX1 inh-1 -0.9, hcDAF-12 act -0.3, hgDAF-12 ag -1.0, DAX1 inh-2 5.8* and ssDAF-12 act -0.8.
For CC(C)C[C@H](NC(=O)N1CCn2c1nc1ccccc12)C(=O)N[C@@H](Cc1ccccc1)C(=O)O the results were DAX1 inh-1 1.5, AHR act -1.0, hcDAF-12 act 0.4, hgDAF-12 ag -0.4, DAX1 inh-2 2.0 and ssDAF-12 act -0.7.
`CCN(Cc1ccncc1)C(=O)CCc1nnc(CCC2CCCCC2)o1` gave DAX1 inh-1 -0.5, AHR act 1.4, hcDAF-12 act -1.9, hgDAF-12 ag -0.5, DAX1 inh-2 1.5 and ssDAF-12 act -0.7.
`CCOc1cc(/C=N/NC(=O)c2cccs2)cc([N+](=O)[O-])c1O` gave DAX1 inh-1 2.4, hcDAF-12 act 1.7, hgDAF-12 ag 12.3*, DAX1 inh-2 1.1 and ssDAF-12 act 0.4.
Screening N#Cc1c(-c2ccccc2)cc(-c2ccccc2)[nH]c1=O returned DAX1 inh-1 0.0, AHR act 2.1, hcDAF-12 act -1.0, hgDAF-12 ag -2.5, DAX1 inh-2 -0.1 and ssDAF-12 act -0.9.
For COc1ccc(/C=N/NC(=O)c2ccccc2O)cc1CN1CCOCC1 the results were DAX1 inh-1 -0.4, AHR act 14.9, hcDAF-12 act 6.0*, hgDAF-12 ag 5.7, DAX1 inh-2 -1.0 and ssDAF-12 act -0.4.
Screening Cc1cccc(CN2CCN(C3CN(Cc4cn(Cc5ccccc5)nn4)S(=O)(=O)C3)CC2)c1 (stereo not drawn) returned DAX1 inh-1 0.8, hcDAF-12 act 0.3, hgDAF-12 ag 0.9 and ssDAF-12 act -1.1.
Cc1ccccc1OCC(=O)Nc1ccc2c(c1)OCCO2 was read as DAX1 inh-1 2.8, AHR act 3.9, hcDAF-12 act 0.9, hgDAF-12 ag 12.8*, DAX1 inh-2 8.2* and ssDAF-12 act -0.7.
`CCCCCC[n+]1c(-c2ccccc2)csc1Nc1ccccc1` gave DAX1 inh-1 0.0, AHR act 1.5, hcDAF-12 act -1.5, hgDAF-12 ag -0.1, DAX1 inh-2 -0.1 and ssDAF-12 act -1.1.
Screening CCc1nc2ccc(C(=O)Nc3ccc(Cl)c(Cl)c3)cn2c1N(C)Cc1ccc(OC)cc1 returned DAX1 inh-1 0.4, hcDAF-12 act 0.7, hgDAF-12 ag 11.8* and ssDAF-12 act -0.2.
Cc1ccccc1OCCSc1nnc(-c2cccnc2)n1N was read as DAX1 inh-1 0.3, AHR act 53.8*, hcDAF-12 act -2.6, hgDAF-12 ag 3.5, DAX1 inh-2 -0.2 and ssDAF-12 act -1.1.
`C/C(=C\C(=O)c1ccc(C)o1)Nc1ccc2c(c1)OCO2` gave DAX1 inh-1 0.1, AHR act 13.7, hcDAF-12 act 0.1, hgDAF-12 ag 6.8, DAX1 inh-2 -0.3 and ssDAF-12 act -1.2.
For COC(=O)c1c(-c2ccccc2)csc1NC1=NS(=O)(=O)c2ccccc21 the results were DAX1 inh-1 3.8*, AHR act 15.7, hcDAF-12 act 2.0, hgDAF-12 ag 9.8, DAX1 inh-2 1.9 and ssDAF-12 act 0.4.
N#Cc1ccc(-c2nc3c4ccccc4ccn3c2CC2CCCCC2)cc1 was read as DAX1 inh-1 -0.8, hcDAF-12 act 2.4, hgDAF-12 ag 6.0 and ssDAF-12 act -0.2.
